Compounds without any hit were thinned out: in the full panel of roughly 79,000, 15% have a hit. Cut-off read from the data, not from the text of the source: active = growth inhibition above about 70%; inactive = the rest.
How the values were obtained:
[1] = NCI Yeast Anticancer Drug Screen. Data for the rad50 strain (AID 155);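 note: 0% = growth of vehicle-only cultures of the same strain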; conditions: S. cerevisiae rad50 strain growth inhibition; at 50.0 µM; active compounds read high
How it was run: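 Genetically altered yeast (DNA repair pathway); compound treatment; growth inhibition vs vehicle ctrl.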

[2] = NCI Yeast Anticancer Drug Screen. Data for the mec2-1 strain (AID 157); conditions: S. cerevisiae mec2-1 strain, at 50.0 µM, active compounds read high
How it was run: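 Compounds were applied to mec2-1 yeast cells. Their growth was then compared with that of vehicle-treated cultures to give growth inhibition.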

[3] = NCI Yeast Anticancer Drug Screen. Data for the sgs1 mgt1 strain (AID 161);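 note: 0% = growth of cultures given vehicle only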; conditions: S. cerevisiae sgs1 mgt1 strain, at 50.0 µM, active compounds read high
How it was run: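 Compounds are added to genetically altered yeast, and growth is compared with cultures given vehicle alone to give percent inhibition.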

[4] = NCI Yeast Anticancer Drug Screen. Data for the cln2 rad14 strain (AID 165);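 note: 0% = growth equal to vehicle treated cultures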; conditions: S. cerevisiae cln2 rad14 strain, at 50.0 µM, active compounds read high
How it was run: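 Strain: cln2 rad14 yeast, altered in cell cycle control and DNA damage repair. Read-out: growth inhibition vs vehicle.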

[5] = NCI Yeast Anticancer Drug Screen. Data for the bub3 strain (AID 167); conditions: S. cerevisiae bub3 mutant strain, at 50.0 µM, active compounds read high
How it was run: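 Yeast carrying a defined mutation is treated with each compound, and growth is compared with that of vehicle-exposed cells to give inhibition.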

[6] = NCI Yeast Anticancer Drug Screen. Data for the mlh1 rad18 strain (AID 175); conditions: S. cerevisiae mlh1 rad18 strain growth inhibition; at 50.0 µM; active compounds read high
How it was run: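 A repair-deficient yeast strain is exposed to test compound, and growth is scored relative to vehicle-treated controls.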

Measured: growth inhibition

O=C(O)c1nccc2c(O)cccc12
inactive: [1] -5.75% | [2] -4.45% | [3] -16.1% | [4] -19.6% | [5] -23.9% | [6] 3.3%

CC(=O)NC(Cc1c[nH]c2ccccc12)C(=O)Oc1ccc([N+](=O)[O-])cc1 (stereo unspecified)
inactive: [1] -9.2% | [2] 23.1% | [3] 24.6% | [4] 13.1% | [5] 9.3% | [6] 17.6%

COCN(Cc1ccccc1)C[Si](C)(C)C
inactive: [1] 39.5% | [2] 2% | [3] 1.3% | [4] -20% | [5] 14.2% | [6] -9.6%

Oc1cccc2nc3ccccc3cc12
inactive: [1] 4.3% | [2] 1.15% | [3] 16.2% | [4] -10% | [5] 3% | [6] 9.6%

CCCCN(CCCC)CCC(O)c1ccc(OC)c2ccccc12 (stereo unspecified)
inactive: [1] 44.6% | [2] 4.55% | [3] 56.2% | [4] 57.4% | [5] 16.4% | [6] 49.7%

NC(CSCc1ccccc1)P(=O)(O)O (stereo unspecified)
inactive: [1] 8.35% | [2] 0.55% | [3] 0.2% | [4] -7.45% | [5] -2.45% | [6] -1.55%

CCOC(=O)c1ccc(N=Cc2ccc(N(CCC#N)S(=O)(=O)c3ccccc3)cc2C)cc1
inactive: [1] -3.9% | [2] 15.1% | [3] -20% | [4] 6.95% | [5] 2.95% | [6] -3.95%

Nc1ccc[nH]c1=O
inactive: [1] 15.7% | [2] 4% | [3] 19.6% | [4] 8.8% | [5] 20.7% | [6] -12.4%

CC(=O)C1(C)CCC2C3CCC4=CC(=O)CCC4=C3CCC21C (stereo unspecified)
inactive: [1] 32.1% | [2] 1.3% | [3] 50.9% | [4] 9.9% | [5] 34% | [6] 23.6%

CC(=O)NC(N)=O
inactive: [1] 3.9% | [2] 2.2% | [3] 28.4% | [4] -30.9% | [5] -1.9% | [6] 1.6%

CC1(C)N=C(N)N=C(N)N1c1ccc(CN)cc1
inactive: [1] 19.8% | [2] 7% | [3] -18.4% | [4] -6.8% | [5] -2.3% | [6] 19.3%

Cc1nc2sccc2c(=O)n1C
inactive: [1] -4.5% | [2] -3.6% | [3] -0.9% | [4] -4.1% | [5] 0.2% | [6] -4.35%

CC(=O)n1c(=O)c2cc3c(=O)n(-c4cccc(C#N)c4)c(=O)c3cc2c1=O
inactive: [1] -25.4% | [2] -19.4% | [3] 9.65% | [4] 7.65% | [5] 4.8% | [6] -9.65%

N#C/C(=C\c1ccccc1)C(NO)Nc1ccccc1 (stereo unspecified)
inactive: [1] -31.1% | [2] -10.2% | [3] -1.4% | [4] 0.05% | [5] 6.65% | [6] -14.8%

Cc1ccccc1-n1c(C)nc2cc(NC(N)=S)ccc2c1=O
inactive: [1] -19.1% | [2] -3.05% | [3] 0% | [4] -24.5% | [5] -5.9% | [6] -17.7%

CCOC(=O)/N=c1/nc(N(C)C)ss1
inactive: [1] -18.9% | [2] -29.6% | [3] 4.15% | [4] -19.6% | [5] -9.4% | [6] -5.05%

CC(=O)C1=C(O)/C(=C/c2ccccc2)NC1=O
inactive: [1] 8.05% | [2] 5.15% | [3] -6.3% | [4] -35.5% | [5] -13.2% | [6] -3.2%

CCCCCO[Si](OCCCCC)(OCCCCC)OCCCCC
inactive: [1] 3.8% | [2] -9.3% | [3] 29.4% | [4] -4.4% | [5] 1.55% | [6] 10.9%

CCN(CCO)C(=O)C1(c2ccccc2)CCCCC1
inactive: [1] 11.8% | [2] -9.7% | [3] 9.35% | [4] 28% | [5] 18.4% | [6] -1.4%

OCC1OC(OC2CCCCC2)C(O)C(O)C1O (stereo unspecified)
inactive: [1] -1.45% | [2] 51.5% | [3] 21.9% | [4] -5.05% | [5] 24.6% | [6] 32.8%

CCN(CC)Cc1ccccc1COC(=O)c1cccc(Cl)c1
inactive: [1] 19.6% | [2] 3.7% | [3] 10.9% | [4] 15.8% | [5] -5.9% | [6] 26.1%

— PubChem BioAssay (NCI)
